The results in this text go back to article PMC7819943, “Rice protein-binding microarrays: a tool to detect cis-acting elements near promoter regions in rice”.

In all, about 68,000 sequences were measured (“fluorescence intensity (a.u.)”: median about 9,100, highest 2% from about 16,000 on). The full list was thinned out, with the highest values kept by preference.

Sequence of OsWRKY34 (Q0JBA9 entry or part of it): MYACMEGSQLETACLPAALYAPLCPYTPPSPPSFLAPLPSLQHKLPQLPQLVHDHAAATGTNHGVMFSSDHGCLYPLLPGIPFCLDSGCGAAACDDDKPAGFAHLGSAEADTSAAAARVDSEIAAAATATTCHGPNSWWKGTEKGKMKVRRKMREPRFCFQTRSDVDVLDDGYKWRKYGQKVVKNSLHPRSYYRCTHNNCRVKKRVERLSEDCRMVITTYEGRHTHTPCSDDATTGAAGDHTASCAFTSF

This test deals with OsWRKY34 (Oryza sativa, UniProt Q0JBA9 1-250). The test can be described thus: protein-binding microarray (RPBM); PBS, 2% BSA, 51.3 ng/ul salmon testes DNA, 50 uM zinc acetate, 200 nM TF, 25 C, 1 h; high values mean tight binding. As to conditions: protein: recombinant; tags: N-terminal polyhistidine and DsRed monomer fusion (pET32a); label: CyDye5-dUTP incorporated in the synthesized complementary strand; 3' TTTTT single-stranded linker to array surface; dsDNA, one strand shown. In short, it runs like this:
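Ni–NTA purification followed expression in E. coli BL21-CodonPlus of transcription factors fused N-terminally to a polyhistidine tag and DsRed. At 200 nM in PBS with 2% BSA, salmon testes DNA and 50 µM zinc acetate, the protein was incubated for 1 h at 25 °C with a custom Agilent array that had been primer-extended with Cy5-dUTP and blocked with 2% BSA. After washing, the array was read on an Axon 4000B scanner. The binding signal is per-feature fluorescence intensity in arbitrary units.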
“TCTCCTATCCAGTTGGATTCCCAAAATTTCGCCTTTCGTCCGGAGTCACCTAGTGCAG”: the binding signal is 8070 fluorescence intensity (a.u.).
With “AATATGTGGGTGATTTGTTGTAATGGAGTATGTGGTGGAGCGGAGTCACCTAGTGCAG”, the binding signal is 10000 fluorescence intensity (a.u.).
The figure for “CACGTCACCTGCATATGCCCTTCTTCCTCGCCGGCCACACCGGAGTCACCTAGTGCAG” is 11000 fluorescence intensity (a.u.); for “AAATACAACTTTGACTTTTTGTTTCTTTAAAAATATTTATCGGAGTCACCTAGTGCAG” it is 9920 fluorescence intensity (a.u.).
Next, “ATATGTCTGACTTGTACTTTTATGTTATTTTTCCTCTAATCGGAGTCACCTAGTGCAG”: 13900 fluorescence intensity (a.u.); “CCAATATCACGTTGTCCTAGCTCTGCCAACGACTTCATCTCGGAGTCACCTAGTGCAG”: 8320 fluorescence intensity (a.u.).
“TTTGACACCGTTGACTTTTTTAAACATGTTTAACTGTTCGCGGAGTCACCTAGTGCAG”: the binding signal is 33900 fluorescence intensity (a.u.).
Next, “CGGGAGGAGGGAGGTTGTTTCGTCTGGGGTTTGATTGGGACGGAGTCACCTAGTGCAG”: 18200 fluorescence intensity (a.u.).
The figure for “ATTTCTTGGAGACCGTTGACTCCTCTCTCTCTATTTCCATCGGAGTCACCTAGTGCAG” is 12400 fluorescence intensity (a.u.); for “AGTCACGAATCAAACAACCCCTTAAACTGTATTTGATTGTCGGAGTCACCTAGTGCAG” it is 8060 fluorescence intensity (a.u.).
Turning to “GTCTCACCGGAGCTCCGCCGCCGCCGCCGCCGTTTTCTCCCGGAGTCACCTAGTGCAG”, the binding signal is 25700 fluorescence intensity (a.u.).
Next, “CTCGTGTGTCTTGCGGGCGGGTGATCTTTCCACATACAGACGGAGTCACCTAGTGCAG”: 19200 fluorescence intensity (a.u.); “CCTTTTGGACGTACGTCGATAGTTGGGTAAATATGAAAAACGGAGTCACCTAGTGCAG”: 11400 fluorescence intensity (a.u.).
The figure for “TCTCTCTGGGAGGTCTCGCGGAAGGTGGTGGGGTTGGGCCCGGAGTCACCTAGTGCAG” is 11500 fluorescence intensity (a.u.); for “TTTGGTCAAACTTAAAAAAGTTTGACTACAACTAAATTCACGGAGTCACCTAGTGCAG” it is 8740 fluorescence intensity (a.u.); for “ATATTTTTTCTGTGTTTTGCAATCTTCTATTTTACACTTTCGGAGTCACCTAGTGCAG” it is 11200 fluorescence intensity (a.u.).
The figure for “ATCTAGCCTATCGCTCTTGTGTTCTCGGTGTGTACTTGGTCGGAGTCACCTAGTGCAG” is 16600 fluorescence intensity (a.u.); for “TCCGTTTTTTAATAGATGACGCCGTTGACTTTTTCTCACACGGAGTCACCTAGTGCAG” it is 31700 fluorescence intensity (a.u.); for “ATTCTTCATTCTTTTTGTGTGTGTTTCAGTGTGTTTGTTTCGGAGTCACCTAGTGCAG” it is 15800 fluorescence intensity (a.u.).
On to “TCGCTAGGAGTGGTGGTGGTGGTGGGAGGAGGAGGCGATGCGGAGTCACCTAGTGCAG”, for which the binding signal is 13000 fluorescence intensity (a.u.).
The figure for “ACATTCTCTTATACCCATCACAATCATTTGCTCAATAGGGCGGAGTCACCTAGTGCAG” is 8620 fluorescence intensity (a.u.); for “CATCGGATATTGTATTATGGTGTTGTATGGGTTGTTCGGGCGGAGTCACCTAGTGCAG” it is 14000 fluorescence intensity (a.u.).
Next, “TGTTGGTGAATGGTAATTTTTTGGGTTGATATGTTGCTGACGGAGTCACCTAGTGCAG”: 9580 fluorescence intensity (a.u.); “TGACTTTTTAGCACATGTTTGACTGTTCGTCTTATTCAAACGGAGTCACCTAGTGCAG”: 10200 fluorescence intensity (a.u.).
For the sequence “GTGTGGGTGGCAGGGTGTGTTGAGGAGGTGCCCGCGTTGCCGGAGTCACCTAGTGCAG”, the binding signal is 10300 fluorescence intensity (a.u.).
The figure for “TATCTTATCAGGTCTCGTCTTCTTTAATCCAACCCTTGTTCGGAGTCACCTAGTGCAG” is 8680 fluorescence intensity (a.u.).
With “CTTTCTTTGACTGTTGCCTTTTATTTTGTGCAGGTTGTATCGGAGTCACCTAGTGCAG”, the binding signal is 11300 fluorescence intensity (a.u.).
Next, “GGGTTTTTTATATACTGGTAAATATTCGCTACCGTATTCGCGGAGTCACCTAGTGCAG”: 9130 fluorescence intensity (a.u.); “ATTAATTTCGCTTGCTAACACGAGTTTAATCTGCCAATTTCGGAGTCACCTAGTGCAG”: 10000 fluorescence intensity (a.u.).
Next, “TTGTAAGTTAGGGACCTGTTGTATCTGATTTTTTGGTTGACGGAGTCACCTAGTGCAG”: 8210 fluorescence intensity (a.u.); “GTTGGGGTTCGTCGTCTTGGTCTTGGGTCTTCTTCGTCCCCGGAGTCACCTAGTGCAG”: 11600 fluorescence intensity (a.u.).
The figure for “ATGTGTGGATTTATAAGGGTGAGTATATGTGTTTCGGGAACGGAGTCACCTAGTGCAG” is 8140 fluorescence intensity (a.u.); for “CGAACCAAGACAAGAAAATAGAACCATCCTATCTATCAGGCGGAGTCACCTAGTGCAG” it is 11500 fluorescence intensity (a.u.).
Take “TTTCTTTTTCTTGGTTTTTTTTTGTCTTTTCTTCTTTTTCCGGAGTCACCTAGTGCAG”: the binding signal is 18200 fluorescence intensity (a.u.).
The figure for “ATTACCCTAATCATCATTCATTCATGTATAGCTCATCCTACGGAGTCACCTAGTGCAG” is 8810 fluorescence intensity (a.u.).
Next, “AATTTATGGAGATCATTTTTTTTCTGTTTCAAAGGAAAAACGGAGTCACCTAGTGCAG”: 19200 fluorescence intensity (a.u.); “TCGTTACATGTTCTTTCATTCTCGTATTGCATTATCTGCTCGGAGTCACCTAGTGCAG”: 9260 fluorescence intensity (a.u.); “TTTTTTTCTCCTTTCCTTCTTCTCTCTCTCTCTTTTTTTTCGGAGTCACCTAGTGCAG”: 8870 fluorescence intensity (a.u.).
Regarding “TTACTACTACCACTCGTTTTCTTGGCTTGGTTTGGTTTGGCGGAGTCACCTAGTGCAG”, the binding signal was 13000 fluorescence intensity (a.u.).
The figure for “ATTTTTTTGGGCGCGGGTTGGAGCCGGTTTGACTAAAAGGCGGAGTCACCTAGTGCAG” is 8310 fluorescence intensity (a.u.).
The figure for “TCCAGTTTTGGTCTGGGTGATGTGTCATGTTCTGATTGGCCGGAGTCACCTAGTGCAG” is 8180 fluorescence intensity (a.u.); for “CTGGGAGGGAGGGGAGGGAGCGCCGCCTTTGCCACTATCGCGGAGTCACCTAGTGCAG” it is 16900 fluorescence intensity (a.u.); for “CGTTTCTCTTTCTTTCTTCCCTTCGGTTTCTCCTCCTCTCCGGAGTCACCTAGTGCAG” it is 10600 fluorescence intensity (a.u.).
Next, “GACTTTAGTCAAAGTCATGTTGTTTCAAGTTTGACTAATTCGGAGTCACCTAGTGCAG”: 18800 fluorescence intensity (a.u.).
As to “CGTGTGACTGTTGCCGTGATGGTTTTGATGTTTGTTTTGGCGGAGTCACCTAGTGCAG”, the binding signal was 9180 fluorescence intensity (a.u.).
The figure for “TTAAAAAAAGTTGGGTAATTGTGGGGTTTGTTTTTTCTCCCGGAGTCACCTAGTGCAG” is 9490 fluorescence intensity (a.u.); for “TCCACTATGGCCATCCTGATATCTTTGATCGTCTTTTCCACGGAGTCACCTAGTGCAG” it is 17500 fluorescence intensity (a.u.).
The figure for “TACATACTCCTACTCCGTAGTTTGCTGCTTTGTTGGATTCCGGAGTCACCTAGTGCAG” is 12900 fluorescence intensity (a.u.).
Next, “TTAGTAGTATATCGTCACCAATTATTGTAGTTAGCTCCACCGGAGTCACCTAGTGCAG”: 9580 fluorescence intensity (a.u.).
For “ATTTAGGGAAATTATAACCATGCCACTCTGTCGTGTTTTCCGGAGTCACCTAGTGCAG”, the binding signal was 9180 fluorescence intensity (a.u.).
The figure for “GTGGGTGGGATCCAGGAAGATTTTAAGCTGACTGCTGCGGCGGAGTCACCTAGTGCAG” is 8510 fluorescence intensity (a.u.); for “TACTCCCTCCGTATTTTAATGTATGACGCCGTTGACTTTTCGGAGTCACCTAGTGCAG” it is 13900 fluorescence intensity (a.u.).
The figure for “TACCAACATTGTAGCAACAGATTCATCTCTCTTTTTTTTTCGGAGTCACCTAGTGCAG” is 18100 fluorescence intensity (a.u.); for “GCAAACTTTATTGCTCCGCGTTCTTCCTTTCTCTGTGTTTCGGAGTCACCTAGTGCAG” it is 8910 fluorescence intensity (a.u.).
The figure for “CCTCATCACAAAATGTTTGACGCTGTTGACTTTTTTAAAACGGAGTCACCTAGTGCAG” is 15900 fluorescence intensity (a.u.); for “CGTCCTTATATAATTGTTTTACTTGGTGATTTCATCTGGTCGGAGTCACCTAGTGCAG” it is 64500 fluorescence intensity (a.u.); for “AGATTATTTTGCTCGATTTTGAATTTTTCATGCATCCGTCCGGAGTCACCTAGTGCAG” it is 9150 fluorescence intensity (a.u.).
For the sequence “TTGTTGGCTCAATATAGTTATCCTCCTTTGACCCAGTTAACGGAGTCACCTAGTGCAG”, the binding signal is 9120 fluorescence intensity (a.u.).
Regarding “CTATTTTGGCCACTCGGGAGATGGTGTTGTTTCTGAATTTCGGAGTCACCTAGTGCAG”, the binding signal was 8180 fluorescence intensity (a.u.).
